MITF TRPM1 HTS: MITF TRPM1 promoter activation in melanoma cells. SK-MEL-5 TRPM1-promoter luciferase, 24 h; % of positive control, neutral wells = 0. activation, % at 12.5 µM. actives 0.75% (n = 300,000);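 active means mean activation of at least 80% with every replicate also reaching 80%; inconclusive means mean reaches 80% but some replicate falls short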;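 further: 0% = neutral control wells and 100% = parthenolide positive control wells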
miR122 inh: inhibitors of miR-122 in Huh7 cells; Huh7 miR-122 Renilla luciferase sensor, 48 h; neutral wells = 0, positive control = 100; activation (reporter increase), % at 12.5 µM; actives 0.3% (n = 340,000);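 active means mean replicate activation score at least 90 and every replicate individually at or above 90; inconclusive means only one of the two criteria met; inactive means neither criterion met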;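 further: higher luciferase means less miR-122 activity so hits act as miR-122 inhibitors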
esBAF inh: SWI/SNF esBAF complex inhibition | AID 602393 | actives 2% (n = 350,000) | reporter increase, % at 12.5 µM | mouse ES cells, Bmi1-luciferase knock-in reporter, 24 h; 100% = twice the neutral-well signal; in the data active means activation above about 40%; inconclusive means no clear call, values can overlap the other calls;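 further: 0% = median of the plate's neutral control wells and 100% = double that signal; a rise in the Bmi1 reporter signal indicates esBAF inhibition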
Wnt act: activates Wnt/beta-catenin signaling in a reporter cell assay. activator, plate reader. activation, % at 9.35 µM. AID 743398. actives 1.2% (n = 300,000); in the data active means activation above about 30%, passing the limit was not always enough; inconclusive means no clear call, values can overlap the other calls;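 further: 0% = neutral control wells and 100% = positive control wells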
HIV Env fusion: blocks HIV Env-driven cell-cell fusion | HeLa-JRFL Env/CEM21 cell fusion, luciferase | inhibition, % at 12.3 µM | actives 1.1% (n = 360,000);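 active means mean replicate inhibition score of at least 50 and every replicate individually at or above 50; inconclusive means only one of the two criteria met; inactive means mean below 50 and not all replicates reaching 50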;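 further: 0% = plate neutral controls and 100% = maraviroc near 300 nM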
Numbers without * were called inactive; i = inactive; ? = inconclusive; . = not tested or not shown; [ ] = remark or other dose. Only some compounds are listed: those with a hit (about 3.4% of all), similar ones and a draw of the others.

SMILES	MITF TRPM1 HTS	miR122 inh	esBAF inh	Wnt act	HIV Env fusion
COc1ccc(-c2cc(-c3cc(OC)ccc3O)[nH]n2)cc1	.	12	54*	.	-147
C[C@@H]1CN([C@H](C)CO)C(=O)c2cc(NS(C)(=O)=O)ccc2O[C@H]1CN(C)Cc1ccc(C(=O)Nc2ccccc2N)cc1	.	-7[16.7 µM]	5	.	17[16.7 µM]
CCN(CC)S(=O)(=O)c1ccc(Cl)c(NC(=S)NC(=O)C2CCCC2)c1	-15	-2	-13	-12	?
COc1ccccc1C(=O)Nc1nnc(-c2ccc(F)cc2)s1	.	-3	52*	13	-14
CCN(CC)S(=O)(=O)c1cccc(C(=O)Nc2ccc3c(c2)OCO3)c1	?	.	.	-2	-16
COc1ccc(-c2c(-c3cc(OC)cc(OC)c3)n(C)c3ccc(Br)cc23)cc1	-2	.	4	1	0
CCC(=O)N1[C@H](CN(C)C(C)=O)[C@@H](c2ccc(C3=CCCC3)cc2)[C@@H]1CO	.	0[16.7 µM]	-4	.	.
CO[C@H]1CN(C)C(=O)c2ccc(NC(C)=O)cc2OC[C@H](C)N(C(=O)c2ccccn2)C[C@H]1C	.	15[16.7 µM]	-4	.	7[16.7 µM]
COc1ccc(OC)c(C=NN=Cc2cc(OC)ccc2OC)c1	.	22	-6	0	10
CC=Cc1ccc2n(c1=O)C[C@@H]1[C@@H](CO)[C@H](C(=O)N3CCCCC3)[C@H]2N1Cc1ccccn1 (mixture of isomers)	.	.	-4	.	-4[16.7 µM]
COc1ccc(S(=O)(=O)N2CC[C@@H]3[C@@H](CO)N(C)c4ccc(-c5ccc(F)cc5)cc4[C@@H]32)cc1	.	196*[16.7 µM]	-10	.	.
Cc1noc(C)c1NC(=O)N(C)C[C@H]1Oc2ccc(NC(=O)Nc3ccccc3)cc2CC(=O)N([C@@H](C)CO)C[C@H]1C	.	7[16.7 µM]	7	.	13[16.7 µM]
Cc1cc(C(=O)CN2C(=O)c3ccccc3C2=O)c(C)n1Cc1cccs1	-7	-7	-27	-2	.
C=C(C)c1sc(-c2ccc(Cl)cc2)nc1C	74	.	49*	25	-89
CCCOc1ccc(C(=O)N2CCCc3ccccc32)cc1	.	15	10	.	1
CS(=O)(=O)c1ccccc1-c1csc(N2CCC(C(N)=O)CC2)n1	.	.	.	-2	.
C[C@@H]1CN([C@@H](C)CO)C(=O)c2cc(NS(=O)(=O)c3ccccc3)ccc2O[C@@H](C)CCCCO[C@@H]1CN(C)S(=O)(=O)c1cn(C)cn1	.	5[16.7 µM]	0	.	-12[16.7 µM]
O=c1ncn(-c2cccc(Cl)c2)c2ccccc12	1	.	.	44*	-15
Cc1cc(Nc2ccccc2)n(C(=O)c2ccc(Cl)cc2)n1	14	1	53*	.	-58
Cc1cc(OCc2cc(C(=O)N(C)C(C)c3ccccn3)no2)cc(C)c1Cl (stereo unspecified)	30	-6	57*	20	-15
Cc1cc(NC(=O)/C=C/c2ccccc2Cl)no1	26	.	.	.	-45
Cc1nc([N+](=O)[O-])cn1CC(O)c1ccc(Cl)cc1 (stereo unspecified)	.	-5	.	37*	13
CCc1cc(C(=O)COc2ccc(F)cc2)c(O)cc1O	44	.	.	42*	-14
C[C@@H]1CN([C@H](C)CO)C(=O)Cc2cc(NC(=O)CCN3CCOCC3)ccc2O[C@@H]1CN(C)C(=O)Nc1cccc2ccccc12	.	8[16.7 µM]	0	.	16[16.7 µM]
C[C@H]1CN([C@@H](C)CO)C(=O)Cc2cc(NS(=O)(=O)c3cccs3)ccc2O[C@@H]1CN(C)S(=O)(=O)c1cccs1	.	-2[16.7 µM]	-3	.	12[16.7 µM]
SMILES	MITF TRPM1 HTS	miR122 inh	esBAF inh	Wnt act	HIV Env fusion
CCCCOc1ccc(/C=C/C(=O)OCC(=O)N2CC(=O)Nc3ccccc32)cc1OCC	-13	.	.	-1	61*
C[C@@]12C(=O)Nc3ccc(Br)cc3C(=O)N1[C@H]1c3cc(Br)ccc3OC[C@@H]1[C@@H]2c1ccccc1	-18	.	-11	-7	63*
Cc1ccsc1CCNC(=O)C1CCC(=O)N(CCc2cccc(F)c2)C1 (stereo unspecified)	95*	.	65*	26	-44
Cc1cc(NS(=O)(=O)c2ccc(NC(=O)/C=C/c3ccccc3Cl)cc2)no1	1	7	.	0	-13
CN(C)c1ccc(-c2csc(C(O)c3ccc(F)c(F)c3)n2)cc1 (stereo unspecified)	.	5	45*	3	-36
CCCCCCCOC(=O)c1ccc(OC(=O)c2cccnc2)cc1	36	2	33	.	.
CO[C@@H]1CN(C)C(=O)c2cc(NC(=O)c3ccc(F)cc3)ccc2OC[C@@H](C)N(C(=O)c2ccc(F)cc2)C[C@@H]1C	.	.	5	.	.
CC[C@@]12C(=O)N(c3cccc(Br)c3)C(=O)N1[C@H](c1cccc(C)c1)[C@@H]1C(=O)N(Cc3ccccc3)C(=O)[C@@H]12	-1	2	-3	-7	65*
Cc1c(CC(C)C)nc(N)c(C#N)c1-c1ccccc1	-3	.	87*	.	.
CSCc1ccc(C(=O)Nc2cccc(C)c2C)cc1	112*	.	.	34*	-33
COc1cccc(CN2CC(C(=O)N(C)Cc3ccc(C)cc3)CCC2=O)c1 (stereo unspecified)	9	-5	13	-18	58*
C[C@H]1CN([C@@H](C)CO)C(=O)c2cc(NS(=O)(=O)c3ccc(F)cc3)ccc2O[C@@H]1CN(C)CC1CC1	.	-4[16.7 µM]	2	.	.
Cc1noc(C)c1NC(=O)Nc1ccc2c(c1)C(=O)N([C@H](C)CO)C[C@@H](C)[C@@H](CN(C)Cc1ccncc1)O2	.	8[16.7 µM]	0	.	.
C[C@H]1CN([C@@H](C)CO)S(=O)(=O)c2ccc(Br)cc2O[C@H]1CN(C)Cc1ccc(F)cc1	.	-1	5	-2	71*[16.7 µM]
O=C1NC[C@H](c2ccccc2)OC(=O)[C@@H](Cc2ccc(F)cc2)C/C=C\C[C@H]1CC(=O)N(CCO)Cc1ccccc1	-20	-4	45*	6	-36
O=C1[C@H](Cc2ccccc2)NCCCC[C@H](c2ccc(Cl)cc2)N1Cc1ccc(Cl)cc1	-6	-4	-2	-9	66*
C[C@H]1CN([C@@H](C)CO)C(=O)c2cccc(NS(=O)(=O)c3cccs3)c2O[C@H]1CN(C)C(=O)NC1CCCCC1	.	2[16.7 µM]	2	.	.
C[C@@H]1CN([C@H](C)CO)C(=O)c2cc(NC(=O)c3ccccc3)ccc2O[C@@H](C)CCCCO[C@@H]1CN(C)C(=O)CCC(F)(F)F	.	-4[16.7 µM]	2	.	15[16.7 µM]
O=C(C[C@@H]1C/C=C/CC[C@@H](Cc2ccc(F)cc2)C(=O)O[C@H](c2ccccc2)CNC1=O)NCCO	1	0	2	2	83*
CC(CNC(=O)Cn1cnc2c(NCc3ccccc3)ncnc21)c1ccccc1 (stereo unspecified)	14	-1	-5	-4	-9
O=C(Nc1nc2ccc(Br)cc2s1)c1ccco1	44	4	13	5	-106
C[C@H](CO)N1C[C@H](C)[C@@H](CN(C)C(=O)c2ccncc2)Oc2ncc(C#CC3CCCC3)cc2C1=O	.	-3[16.7 µM]	-2	.	0[16.7 µM]

High-throughput results as filed in PubChem BioAssay.
